Assay outcomes deposited in PubChem by several laboratories.
PrPC TRFRET = inhibitors of human cell surface prion protein PrPC. inhibition, % at 13.8 µM. actives 0.43% (n = 370,000). AID 720596. TR-FRET read-out; in the data active means inhibition above about 24%; further: 0% = median of the test wells and 100% = reference compound wells
MazEF act = activators of E. coli MazEF toxin-antitoxin RNase | actives 0.32% (n = 350,000) | activation, % at 20 µM | P0AE70 | FAM/BHQ RNA-DNA oligo cleavage fluorescence, 5 h; in the data active means activation above about 50%
Target sequence (P0AE70 whole entry, looked up): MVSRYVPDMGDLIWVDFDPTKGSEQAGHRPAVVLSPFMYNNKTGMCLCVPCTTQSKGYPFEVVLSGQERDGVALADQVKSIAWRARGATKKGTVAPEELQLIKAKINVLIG
PrP 5UTR inh = suppresses PrP 5' UTR mRNA reporter expression | actives 0.35% (n = 340,000) | AID 488862 | cell-based PrP 5' UTR mRNA reporter, plate reader | inhibition, % (test concentration not listed); in the data active means inhibition above about 52%; further: 0 = median of the neutral control wells
PfHsp40 yeast = restores yeast growth despite PfHsp40 toxicity. S. cerevisiae expressing PfHsp40, growth rescue, ATP luminescence. actives 0.68% (n = 340,000). growth rescue, % at 12.5 µM; in the data active means growth rescue above about 28%, passing the limit was not always enough;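 further: yeast W303a lacking pdr1 and pdr3 grown in galactose medium; growth measured after three days at 30 °C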
PriA SSB inh = inhibitors of Klebsiella pneumoniae PriA binding to SSB C-terminal tail. AlphaScreen SSBct-PriA binding, biotinylated peptide. inhibition, % at 33 µM. actives 0.6% (n = 430,000); in the data active means inhibition mostly above about 37%, no sharp cut-off; inactive means mostly below about 20%;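 further: plate controls were negative control peptide for no effect and reference peptide for full effect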
Active calls of the source: *; i = inactive; . = no result given; + = active, no number. Most compounds without a hit are left out; they make up all but 1.8% or so of the library.

SMILES | PrPC TRFRET | MazEF act | PrP 5UTR inh | PfHsp40 yeast | PriA SSB inh
CCc1nc2sc3c(c2c(=O)o1)CCCC3 | 4 | -2 | -20 | 0 | 69*
N#CC(c1ccccc1)c1ccc2c(C(F)(F)F)cc(C(F)(F)F)nc2n1 (centres undefined) | -1 | -1 | -17 | -1 | 77*
CCCCn1c(NS(=O)(=O)c2ccccc2)c(S(=O)(=O)c2ccccc2)c2nc3ccccc3nc21 | . | . | . | . | 64*
C=C(C)COc1ccc(-c2[nH]ncc2-c2ccc(OC)c(OC)c2)c(O)c1 | 10 | -3 | -16 | 1 | 20
CCCN1CCCc2cc(CCNC(=O)C(=O)NCCc3ccccc3)ccc21 | . | . | . | . | 44
O=C(Nc1ccc(Cl)c(Cl)c1)C1CC(=O)N(c2ccc(Br)cc2)C1 (centres undefined) | 1 | 10 | -3 | 31* | -18
COc1ccc(NCc2ccc(OC)c(Cn3ccnc3)c2)c(OC)c1 | 10 | 2 | -9 | 2 | 73*
NNc1nc(Nc2ccc([N+](=O)[O-])cc2)nc(N2CCCCCC2)n1 | 4 | -1 | -27 | -3 | 54*
Cc1cc(C(=O)COC(=O)Cc2n[nH]c(=O)c3ccccc23)c(C)n1-c1cccc(C(F)(F)F)c1 | 2 | -9 | -9 | 96* | 16
COc1ccc(N=Nc2ccc3ccccc3c2)c(O)c1 | -15 | 44 | 4 | 0 | 34
COc1ccc(NC(=S)Nc2cccc3ccccc23)cc1OC | 2 | -5 | -22 | 1 | 43*
c1ccc(COc2ccc(OCCOCCn3cncn3)cc2)cc1 | 1 | -1 | -53 | 0 | -10
Cc1ccc(C(=O)NCc2ccco2)cc1 | 4 | 4 | -13 | -1 | -5
O=C(Cc1ccc([N+](=O)[O-])cc1)N1CCCCCC1 | -4 | -9 | -28 | 0 | -17
O=C(Nc1ccc2c(c1)OCO2)c1cc(C2CCCN(C(=O)CCCc3ccccc3)C2)on1 (centres undefined) | 23 | . | . | . | .
Cc1nn(-c2ccccc2)c(Cl)c1C=NNc1ccc(S(=O)(=O)Nc2ccccc2C(=O)O)cc1[N+](=O)[O-] | . | . | . | . | 45*
O=C1C2C3C=CC(C3)C2C(=O)N1CCCCN1C(=O)C2C3C=CC(C3)C2C1=O (centres undefined) | 2 | -3 | -8 | -1 | -10
CC(C)NC(=O)C1CCN(C2CCN(Cc3nc4ccccc4s3)CC2)CC1 | -2 | -2 | -7 | 0 | -5
O=C(OCCc1cc2ccccc2c(=O)o1)N1CCOCC1 | 5 | 3 | -11 | -2 | -4
CC(Cc1ccccc1)=NNS(=O)(=O)c1ccc([N+](=O)[O-])cc1 | -1 | 88* | -10 | 0 | -3
CN(C)C(CNC(=O)c1cccc(S(=O)(=O)Nc2ccccc2Cl)c1)c1ccccc1 (centres undefined) | 5 | -4 | -13 | 1 | -12
O=C(Nc1ccc2c(c1)OCCO2)c1cccc(Cl)c1 | 0 | -2 | -76 | 5 | -7
O=[N+]([O-])c1cc(Cl)cc(C=NNC(=S)Nc2ccc(S(=O)(=O)N3CCOCC3)cc2)c1O | . | . | . | . | 67*
CCC(C)Sc1cccc(-c2nc3cnccn3c2NC2CCCCC2)c1 (centres undefined) | 5 | -37 | -16 | 40* | -24
COc1ccc2nc(N(CCCn3ccnc3)C(=O)Cc3ccc(F)cc3)sc2c1 | . | . | . | . | 39*
SMILES | PrPC TRFRET | MazEF act | PrP 5UTR inh | PfHsp40 yeast | PriA SSB inh
COc1cccc(COC(=O)CCNC(=O)c2ccc(Cl)cc2)c1OC | -1 | -3 | -20 | 0 | -7
Cc1onc(-c2ccccc2Cl)c1C(=O)Nc1nnc(-c2cccs2)o1 | . | . | . | . | 38*
Cc1cc(Cl)c(S(=O)(=O)NC(C(=O)O)C(C)C)cc1OCC(=O)NC1CCCCC1 (centres undefined) | 5 | 7 | -12 | 2 | 0
CCCC1COC(Cn2cncn2)(c2ccc(Cl)cc2Cl)O1 (centres undefined) | 4 | -1 | -5 | 134* | -16
ClCCOCOCCCl | -6 | 8 | -5 | -2 | 0
O=C(CCc1ccc(Oc2cc([N+](=O)[O-])cc([N+](=O)[O-])c2)cc1)N1CCCCCC1 | -13 | -6 | -13 | 1 | 39*
Cc1cc(C(=O)NNC(=S)NC(=O)/C=C/c2ccccc2Cl)n[nH]1 | -4 | -9 | -15 | 56* | 73
[N-]=[N+]=N[C@@H](CCN1CC[C@H](O)CCC1=O)c1ccccc1 | 1 | 3 | -14 | -1 | 5
Cc1onc(-c2ccccc2Cl)c1C(=O)Nc1nnc(-c2cc(Cl)sc2Cl)o1 | . | . | . | . | -5
CCOc1ccccc1NC(=O)Nc1cnccn1 | 3 | 2 | 0 | 0 | 9
OCCN1CN=C(Nc2nc3ccccc3s2)NC1 | 10 | -5 | -35 | -1 | -16
CC(=O)c1cccc(NC(=O)C2=CC(c3ccc4c(c3)OCO4)=NS(=O)(=O)N2C)c1 | 1 | 8 | -24 | 0 | 3
CC(OC(=O)COc1ccc(Nc2ccccc2)cc1)C(=O)N(C)c1ccccc1 (centres undefined) | -5 | -2 | -3 | 1 | 40*
Cc1ccc(S(=O)(=O)NN=C2C3CC4CC(C3)CC2C4)cc1 | 0 | -4 | 4 | 0 | -3
COc1cccc(/C=N/Nc2nccnc2Cl)c1O | 2 | -8 | 48 | 88* | .
CCOC(=O)c1cnc(-n2nc(C)cc2C)nc1Nc1ccc(OC)cc1 | 2 | 10 | -7 | 3 | -24
Fc1ccc(Nc2nc(NCCCn3ccnc3)nc3nc[nH]c23)cc1 | . | . | . | . | 29*
CCCCNC(=O)C1(C)CCC(=O)N1CCOC (centres undefined) | -5 | . | . | . | .
O=C(NCCCn1ncccc1=O)c1cc2n(n1)CCCO2 | . | . | . | . | -11
Cc1ccc2[nH]c3c(=O)n(N)c(C)nc3c2c1 | 7 | 4 | -40 | -1 | -5
CC(C)COc1ccc(CNC(=S)NCc2ccccc2)cc1 | -1 | -3 | 0 | 51* | -30
O=C(Oc1ccc2c(c1)O/C(=C\c1ccncc1)C2=O)c1ccccc1 | -4 | 220* | -9 | -1 | -23
CC(C)C(=O)Nc1ccc(C=C2C=Cc3ccccc32)cc1 | -6 | . | . | . | .
c1cnc2c(c1)ccc1c2ccc2cccnc21 | . | . | . | . | 21
CCOC(=O)c1ccccc1NC(=O)CSc1nccn1Cc1ccc2c(c1)OCO2 | . | . | . | . | 43*
SMILES | PrPC TRFRET | MazEF act | PrP 5UTR inh | PfHsp40 yeast | PriA SSB inh
Cc1cc(C)c2sc(N(CCCN(C)C)C(=O)c3ccno3)nc2c1 | . | . | . | . | -7
CSC1=N/C(=C\c2ccccc2)C(=O)N1C | 0 | -2 | -13 | 40* | -9
O=c1[nH]c(SCc2nc3c(cnn3-c3ccccc3)c(=O)[nH]2)nc2ccccc12 | -2 | 50* | 8 | -1 | -13
O=C(c1ccccc1-c1nc(-c2ccccc2)no1)N1CCOCC1 | 1 | -13 | -16 | 0 | -3
O=C(O)/C(=C\c1ccc(F)cc1)c1ccc(-c2ccccc2)cc1 | 8 | -20 | -15 | 512* | -8
O=C(C[C@@H]1C/C=C\CCCC(=O)OC[C@@H](c2ccccc2)NC1=O)NCCO | 2 | 4 | -14 | 1 | -10
O=C(O)C(Sc1ncn[nH]1)c1ccccc1 (centres undefined) | . | . | . | . | -6
Cc1ccccc1-n1c(SCC(=O)Nc2ccc3c(c2)OCO3)nnc1-c1ccccn1 | 5 | -1 | 0 | 1 | 42*
COc1ccc(C2CC(c3cccs3)n3nc(N)nc3N2)cc1 (centres undefined) | -34 | 22 | -2 | -1 | -17
CC(C)CCNC(=O)C(=O)Nc1ccc(F)c(Cl)c1 | . | . | . | . | 16
